Source: PubChem
A selection: hits, their analogues and other compounds. The true share with any hit is near 0.85%.
TDP1 block: TDP1 (human) enzyme inhibition. 0.28% of 350,000 active. Q9NUW8. recombinant TDP1, AlphaScreen DNA substrate cleavage. Potency, µM (top dose mostly 130 µM), most hits filed as inhibitors; also: nearly all actives have a fitted effect of over 40% in size
Target sequence (Q9NUW8 whole entry, looked up): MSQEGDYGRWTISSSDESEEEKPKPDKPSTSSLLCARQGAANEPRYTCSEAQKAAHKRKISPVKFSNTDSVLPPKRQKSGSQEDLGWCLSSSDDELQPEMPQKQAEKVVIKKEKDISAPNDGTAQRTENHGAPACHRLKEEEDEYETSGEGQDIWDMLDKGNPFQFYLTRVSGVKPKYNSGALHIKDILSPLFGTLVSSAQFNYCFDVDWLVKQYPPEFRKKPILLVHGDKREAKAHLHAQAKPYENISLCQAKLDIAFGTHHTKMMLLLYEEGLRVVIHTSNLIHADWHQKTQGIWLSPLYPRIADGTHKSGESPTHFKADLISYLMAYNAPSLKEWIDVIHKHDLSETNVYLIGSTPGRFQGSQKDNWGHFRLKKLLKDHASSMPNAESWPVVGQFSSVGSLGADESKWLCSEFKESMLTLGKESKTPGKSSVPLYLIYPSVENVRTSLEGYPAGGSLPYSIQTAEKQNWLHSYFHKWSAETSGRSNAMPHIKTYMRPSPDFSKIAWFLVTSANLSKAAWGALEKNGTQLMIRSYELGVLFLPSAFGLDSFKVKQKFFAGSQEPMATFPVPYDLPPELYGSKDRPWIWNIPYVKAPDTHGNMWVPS
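Compounds were preincubated with Tdp1 (1 nM final) for 15 min at room temperature before substrate (15 nM final) started a 5 min reaction; beads (10 ug/ml final) were then added for 10 min before AlphaScreen detection.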
PGK inhibitor: inhibitors of T. brucei phosphoglycerate kinase; 0.043% of 380,000 active; PGK/GAPDH coupled, Kinase-Glo luminescence, 60 min; Potency, µM (titrated, usually from 57.5 µM), hits mostly inhibitors; also: nearly all actives have a fitted effect of over 60% in size
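Recombinant glycosomal PGK reaction used 1,3-bisphosphoglycerate generated in-well by GAPDH (100nM final) in 100mM TEA pH 7.6, 5mM MgCl2, 0.01% Tween-20. After 60 minutes at room temperature, ATP was read by Kinase-Glo Plus luminescence end-point.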
RECQ1 inh-1: inhibitors of human RECQ1 DNA helicase; P46063; RECQ1 DNA unwinding, red fluorescence kinetic read; Potency, µM (series often up to 57.3 µM), actives largely listed as inhibitors; 0.54% of 240,000 active; AID 2549; also: nearly all actives have a fitted effect of over 30% in size
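50 nM RECQ1T1 preincubated 15 min with compound in Tris pH 8.0 buffer with MgCl2, DTT, Tween-20 and 2.5 ug/ml poly(dI-dC); started with 200 nM TAMRA/BHQ-2 forked duplex and 2 mM ATP. Unwinding read as fluorescence (525/598 nm), two reads 2 h apart.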
BLM helicase inh: blocks DNA unwinding by human BLM helicase. Potency, µM (series often up to 56.1 µM), hits mostly inhibitors. P54132. recombinant BLM DNA unwinding, fluorescence dequenching. 0.2% of 350,000 active. AID 2528; also: nearly all actives have a fitted effect of over 35% in size
GLS inh: glutaminase GLS (human) inhibition; O94925; GLS enzymatic activity, qHTS titration; Potency, µM (top dose mostly 45.5 µM), usual class: inhibitors; 0.21% of 410,000 active; AID 624170
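Coupled fluorescence readout: glutamate oxidase/HRP/Amplex Red detect glutamate formed by hKGA from L-glutamine (1 mM solution added). Buffer 45 mM KH2PO4 pH 8.2, 0.02% Tween-20; reads at t0 and 30 min RT.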
APEX1 inh: blocks human APE1 abasic DNA cleavage | P27695 | recombinant APE1, TAMRA/BHQ-2 abasic DNA cleavage fluorescence | Potency, µM (highest dose often 65.8 µM), actives largely listed as inhibitors | 0.35% of 350,000 active | AID 2517; also: nearly all actives have a fitted effect of over 55% in size
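Endonuclease cleavage of a quenched abasic-site DNA duplex (50 nM) by APE1 (0.75 nM) was tracked by TAMRA dequenching. Compounds were preincubated with enzyme 15 min at room temperature; data normalized to buffer-only and DMSO wells plus NSC13755 control.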
RECQ1 conf: confirmation of human RECQ1 helicase inhibitors. Potency, µM (top dose mostly 229 µM), usual class: inhibitors. 28% of 610 active. RECQ1 helicase DNA unwinding, fluorescence. shares compounds with RECQ1 inh-1; also: nearly all actives have a fitted effect of over 45% in size
RECQ1 ADP FP: ADP displacement flagged in RECQ1 inhibitor counter-screen. shares compounds with RECQ1 inh-1. ADP fluorescence polarization displacement counterscreen. Potency, µM (series often up to 228 µM), actives largely listed as inhibitors. 27% of 530 active; also: nearly all actives have a fitted effect of over 45% in size
RECQ1 inh-2: confirmation of human RECQ1 helicase inhibitors; shares compounds with RECQ1 inh-1; recombinant RECQ1 DNA unwinding, red fluorescence; Potency, µM (highest dose often 119 µM), most hits filed as inhibitors; 15% of 1,100 active; AID 504841; also: nearly all actives have a fitted effect of over 50% in size
Numbers stand for hits; [ ] = dose if it differs, or a comment. Calls follow the shape of the dose curve; as a rule, active = well fitted curve in the direction sought with a large enough effect; inconclusive = small, poorly fitted or top-dose-only effect, or another doubt; inactive = no such curve, though single readings can be large; an effect the other way counts as inactive or inconclusive.

`CC1CCCCC1NC(=S)NC(=O)c1ccccc1Br` (configuration not stated) gave TDP1 block inactive, PGK inhibitor inactive, RECQ1 inh-1 40µM, BLM helicase inh inactive, GLS inh inactive, APEX1 inh inactive and RECQ1 inh-2 inactive.
For O=C(Nc1c(Cl)cc([N+](=O)[O-])cc1Cl)c1cc(Cl)ccc1O the results were TDP1 block inactive.
O=C(O)c1cccc(Cn2c(Cl)c(/C=N/NC(=O)c3cccc(O)c3)sc2=O)c1 was read as TDP1 block inactive, PGK inhibitor inactive, RECQ1 inh-1 inactive, BLM helicase inh inactive, GLS inh inactive and APEX1 inh inactive.
Cn1cnc([N+](=O)[O-])c1Oc1cccc2ccccc12 was read as TDP1 block inactive, PGK inhibitor inactive, RECQ1 inh-1 5.01µM, BLM helicase inh inactive, GLS inh inactive, APEX1 inh inactive and RECQ1 inh-2 inactive.
For CC(=O)Nc1ccn(C2COC(COC(=O)c3ccccc3)O2)c(=O)n1 (configuration not stated) the results were GLS inh inactive.
Screening Nc1nc2c(ncn2COC(CO)CO)c(=O)[nH]1 returned TDP1 block inactive, PGK inhibitor inactive, RECQ1 inh-1 inactive, BLM helicase inh inactive, GLS inh inactive, APEX1 inh inactive and RECQ1 conf inactive.
`Cc1ccc(NC(=O)CSCC#N)cc1Cl` gave TDP1 block inactive, PGK inhibitor inactive, RECQ1 inh-1 28µM, BLM helicase inh inactive, GLS inh inactive, APEX1 inh inactive and RECQ1 inh-2 inactive.
COc1ccc(NC=O)c(C(=O)CCNC(C)=O)c1 was read as TDP1 block inactive, RECQ1 inh-1 inactive, BLM helicase inh inactive and APEX1 inh inactive.
CCCCC1(C)OC(=O)C(=Cc2ccc(N(CC)CC)cc2)C(=O)O1 (configuration not stated) was read as TDP1 block inactive, PGK inhibitor inactive, RECQ1 inh-1 inactive, BLM helicase inh inactive, GLS inh inactive and APEX1 inh inactive.
`COc1cc2c(cc1OC)C1=NC(=O)CN1C(SCc1ccc(C)cc1)=N2` gave TDP1 block inactive, PGK inhibitor inactive, RECQ1 inh-1 inactive, BLM helicase inh inactive, GLS inh inactive and APEX1 inh inactive.
For O=C(CCN1C(=O)S/C(=C\C=C\c2ccccc2)C1=O)Nc1ccc(O)cc1 the results were TDP1 block inactive, PGK inhibitor inactive, BLM helicase inh inactive, GLS inh inactive and APEX1 inh inactive.
For COc1ccc(C2c3c(nc(C)[nH]c3=O)Oc3ccc4ccccc4c32)cc1OC (configuration not stated) the results were TDP1 block inactive.
